Data published in PubChem BioAssay (Tox21).
Values without a mark were called inactive. Inconclusive results are not listed. A call without a number means that no potency is given here. Activity calls are given as the source filed them. Unless noted, the call rests on the fitted dose curve; in most records, active means well fitted curve in the direction sought with a large enough effect in the repeat runs; inconclusive means weak or mixed curves; inactive means no such curve, though single readings can be large; an effect the other way counts as inactive or inconclusive.

How the values were obtained:
[1] = target: Acetylcholinesterase (Homo sapiens) (UniProt P22303); assay: Acetylcholinesterase (AChE) small molecule antagonists: enzyme-based qHTS assay (AID 1347397; calls by dose curve; further: nearly all actives have a fitted effect of over 55% in size; further: potency means the concentration at half of the fitted maximal effect); conditions: Potency: AChE enzyme activity inhibition
Outline: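 Human recombinant acetylcholinesterase; substrate acetylthiocholine; thiocholine quantified with DTNB (colorimetric). Compound preincubation 30 min RT; reaction 10 min RT.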

[2] = target: Acetylcholinesterase (Homo sapiens) (UniProt P22303); assay: Acetylcholinesterase (AChE) small molecule antagonists: fluorescence cell-based qHTS assay (AID 1347398; calls by dose curve; further: nearly all actives have a fitted effect of over 50% in size; further: potency means the concentration at half of the fitted maximal effect); conditions: Potency: AChE activity
Outline: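 Thiocholine generated from acetylthiocholine by SH-SY5Y cell AChE is detected with Thiolite Green (Ex/Em 490/520 nm) after 40 min at room temperature, following 30 min compound pretreatment at 37 C.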

[3] = target: Acetylcholinesterase (Homo sapiens) (UniProt P22303); assay: Acetylcholinesterase (AChE) small molecule antagonists: enzyme-based qHTS assay with human liver microsomes (AID 1347399; calls by dose curve; further: nearly all actives have a fitted effect of over 60% in size); conditions: Potency: qHTS inhibition
Outline: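 Recombinant human AChE (50 mU/mL in the enzyme mix) and human liver microsomes (0.25 mg/mL final) were preincubated with compound and NADPH (0.25 mg/mL final) for 30 min at 37 C. Acetylthiocholine/DTNB was then added; thiocholine was read colorimetrically after 10 min at room temperature.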

[4] = target: Cytochrome P450 2D6 (Homo sapiens) (UniProt P10635); assay: Cytochrome P450 Family 2 Subfamily D Member 6 (CYP2D6) small molecule antagonists: luciferase reporter qHTS assay (AID 1671196); further: nearly all actives have a fitted effect of over 50% in size; further: potency means the concentration at half of the fitted maximal effect
Outline: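 Cell-free P450-Glo system: CYP2D6 with proluciferin substrate was pre-incubated with compound for 10 min, then reacted with NADPH regeneration for 1 h at room temperature. Luciferin product was detected after 20 min, and data were reported as relative luminescence units.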

[5] = target: Cytochrome P450 2C9 (Homo sapiens) (UniProt P11712); assay: Cytochrome P450 Family 2 Subfamily C Member 9 (CYP2C9) small molecule antagonists: luciferase reporter qHTS assay (AID 1671198); further: nearly all actives have a fitted effect of over 50% in size; further: potency means the concentration at half of the fitted maximal effect
Outline: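 CYP2C9 activity was measured with a P450-Glo proluciferin substrate. Enzyme–substrate mix was held with compound for 10 min at room temperature, then NADPH regeneration solution was added for 1 h at 37C. Luciferin product was read as luminescence.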

[6] = target: Cytochrome P450 1A2 (Homo sapiens) (UniProt P05177); assay: Cytochrome P450 Family 1 Subfamily A Member 2 (CYP1A2) small molecule antagonists: luciferase reporter qHTS assay (AID 1671199); further: nearly all actives have a fitted effect of over 50% in size; further: potency means the concentration at half of the fitted maximal effect
Outline: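 P450-Glo CYP1A2 enzyme–proluciferin substrate mix with compound 10 min at room temperature, then NADPH regeneration 1 h at room temperature. Luciferin detection reagent added, luminescence read after 20 min; furafylline positive control.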

[7] = target: Voltage-gated inwardly rectifying potassium channel KCNH2 (Homo sapiens) (UniProt Q12809); assay: Human Ether-a-go-go-Related Gene (hERG) channel small molecule antagonists: fluorescence cell-based qHTS assay (AID 1671200); further: nearly all actives have a fitted effect of over 50% in size; further: potency means the concentration at half of the fitted maximal effect
Outline: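 U2OS cells expressing the channel were plated at 1000 cells/well, incubated overnight at 37 C, then loaded with FluxOR II thallium-sensitive dye for 1 h at room temperature in the dark, with a further 10 min at room temperature before stimulation.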

[8] = target: Cytochrome P450 2C19 (Homo sapiens) (UniProt P33261); assay: Cytochrome P450 Family 2 Subfamily C Member 19 (CYP2C19) small molecule antagonists: luciferase reporter qHTS assay (AID 1671197); further: nearly all actives have a fitted effect of over 65% in size; further: potency means the concentration at half of the fitted maximal effect
Outline: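 Inhibition of CYP2C19 was scored from loss of luminescence in a P450-Glo proluciferin substrate assay, NADPH-started and run 1 h at 37C, with ketoconazole as positive control.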

[9] = target: Cytochrome P450 3A4 (Homo sapiens) (UniProt P08684); assay: Cytochrome P450 Family 3 Subfamily A Member 4 (CYP3A4) small molecule antagonists: luciferase reporter qHTS assay (AID 1671201); further: nearly all actives have a fitted effect of over 50% in size; further: potency means the concentration at half of the fitted maximal effect
Outline: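 P450-Glo CYP3A4 system with proluciferin substrate; compounds preincubated 10 min RT with enzyme-substrate mix, then NADPH regeneration added for 1 h RT. Detection reagent 20 min, luminescence read as relative luminescence units.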

Cytochrome P450 3A4 (Homo sapiens), sequence (P08684 whole entry, looked up): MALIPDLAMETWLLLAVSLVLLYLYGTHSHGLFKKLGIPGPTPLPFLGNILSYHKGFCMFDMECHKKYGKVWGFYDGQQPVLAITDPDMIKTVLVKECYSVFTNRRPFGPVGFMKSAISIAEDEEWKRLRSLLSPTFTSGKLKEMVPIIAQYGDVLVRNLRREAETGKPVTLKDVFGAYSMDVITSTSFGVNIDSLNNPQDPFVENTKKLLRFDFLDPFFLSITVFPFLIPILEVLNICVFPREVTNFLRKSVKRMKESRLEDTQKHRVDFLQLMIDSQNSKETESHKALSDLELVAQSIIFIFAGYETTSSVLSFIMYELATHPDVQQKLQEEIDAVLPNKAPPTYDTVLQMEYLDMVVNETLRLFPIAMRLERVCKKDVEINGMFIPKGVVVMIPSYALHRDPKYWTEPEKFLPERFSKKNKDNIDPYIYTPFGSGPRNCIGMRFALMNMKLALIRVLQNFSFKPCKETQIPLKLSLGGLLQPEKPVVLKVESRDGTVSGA
Acetylcholinesterase (Homo sapiens), sequence (P22303 whole entry, looked up): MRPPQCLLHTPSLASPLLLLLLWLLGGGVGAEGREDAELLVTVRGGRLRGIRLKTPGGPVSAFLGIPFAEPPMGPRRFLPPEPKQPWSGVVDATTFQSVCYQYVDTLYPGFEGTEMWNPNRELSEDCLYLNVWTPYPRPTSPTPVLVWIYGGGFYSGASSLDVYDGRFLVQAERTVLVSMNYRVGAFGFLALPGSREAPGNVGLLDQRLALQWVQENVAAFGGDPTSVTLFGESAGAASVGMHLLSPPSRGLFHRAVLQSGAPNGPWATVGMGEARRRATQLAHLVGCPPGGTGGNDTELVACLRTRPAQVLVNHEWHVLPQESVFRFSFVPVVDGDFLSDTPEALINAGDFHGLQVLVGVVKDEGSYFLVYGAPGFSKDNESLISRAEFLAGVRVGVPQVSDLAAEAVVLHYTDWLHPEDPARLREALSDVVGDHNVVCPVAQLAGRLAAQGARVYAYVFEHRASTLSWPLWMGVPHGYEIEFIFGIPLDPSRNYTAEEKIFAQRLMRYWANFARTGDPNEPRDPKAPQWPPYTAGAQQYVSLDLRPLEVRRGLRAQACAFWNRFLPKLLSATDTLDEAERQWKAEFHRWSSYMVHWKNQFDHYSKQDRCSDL
Cytochrome P450 2C19 (Homo sapiens), sequence (P33261 whole entry, looked up): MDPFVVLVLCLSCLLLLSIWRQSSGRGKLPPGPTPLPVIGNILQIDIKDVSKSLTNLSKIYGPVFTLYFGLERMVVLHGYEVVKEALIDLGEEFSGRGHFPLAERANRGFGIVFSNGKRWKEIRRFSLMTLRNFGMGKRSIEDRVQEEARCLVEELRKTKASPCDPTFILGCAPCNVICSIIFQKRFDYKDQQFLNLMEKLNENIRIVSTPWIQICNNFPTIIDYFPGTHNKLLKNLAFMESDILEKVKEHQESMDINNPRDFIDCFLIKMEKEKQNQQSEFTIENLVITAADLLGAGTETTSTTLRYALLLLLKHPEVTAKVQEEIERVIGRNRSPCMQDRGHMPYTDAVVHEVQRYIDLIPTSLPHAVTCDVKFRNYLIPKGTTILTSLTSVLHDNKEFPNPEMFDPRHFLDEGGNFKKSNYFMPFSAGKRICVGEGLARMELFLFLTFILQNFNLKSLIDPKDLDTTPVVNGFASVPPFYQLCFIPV
Cytochrome P450 2D6 (Homo sapiens), sequence (P10635 whole entry, looked up): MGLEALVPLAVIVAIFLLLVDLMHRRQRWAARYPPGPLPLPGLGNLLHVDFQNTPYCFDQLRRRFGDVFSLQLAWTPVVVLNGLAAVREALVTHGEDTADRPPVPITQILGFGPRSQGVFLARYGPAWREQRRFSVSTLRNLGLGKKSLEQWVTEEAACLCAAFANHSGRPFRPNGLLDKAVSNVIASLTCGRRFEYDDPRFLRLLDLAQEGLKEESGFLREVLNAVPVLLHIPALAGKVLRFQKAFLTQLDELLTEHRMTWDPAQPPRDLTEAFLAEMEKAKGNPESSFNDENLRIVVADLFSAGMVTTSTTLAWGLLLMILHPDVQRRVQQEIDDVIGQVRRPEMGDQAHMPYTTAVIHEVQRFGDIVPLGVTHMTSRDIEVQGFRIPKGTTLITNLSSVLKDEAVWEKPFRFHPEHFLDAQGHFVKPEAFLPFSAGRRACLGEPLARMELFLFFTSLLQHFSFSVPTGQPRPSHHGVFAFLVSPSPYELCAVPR
Cytochrome P450 1A2 (Homo sapiens), sequence (P05177 whole entry, looked up): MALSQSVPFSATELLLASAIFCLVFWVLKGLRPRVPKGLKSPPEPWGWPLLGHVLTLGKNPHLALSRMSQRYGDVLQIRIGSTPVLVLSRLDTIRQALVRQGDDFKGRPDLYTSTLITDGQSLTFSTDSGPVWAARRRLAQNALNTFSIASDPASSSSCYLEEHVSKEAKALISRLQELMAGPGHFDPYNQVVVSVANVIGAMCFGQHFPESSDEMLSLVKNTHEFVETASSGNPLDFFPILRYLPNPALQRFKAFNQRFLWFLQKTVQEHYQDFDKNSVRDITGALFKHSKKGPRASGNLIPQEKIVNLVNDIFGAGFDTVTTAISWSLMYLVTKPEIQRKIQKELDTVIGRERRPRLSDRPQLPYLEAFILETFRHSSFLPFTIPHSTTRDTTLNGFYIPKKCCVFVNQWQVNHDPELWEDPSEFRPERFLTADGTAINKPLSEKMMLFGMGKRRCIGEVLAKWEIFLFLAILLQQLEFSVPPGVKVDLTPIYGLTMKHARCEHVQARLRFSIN
Voltage-gated inwardly rectifying potassium channel KCNH2 (Homo sapiens), sequence (Q12809 whole entry, looked up): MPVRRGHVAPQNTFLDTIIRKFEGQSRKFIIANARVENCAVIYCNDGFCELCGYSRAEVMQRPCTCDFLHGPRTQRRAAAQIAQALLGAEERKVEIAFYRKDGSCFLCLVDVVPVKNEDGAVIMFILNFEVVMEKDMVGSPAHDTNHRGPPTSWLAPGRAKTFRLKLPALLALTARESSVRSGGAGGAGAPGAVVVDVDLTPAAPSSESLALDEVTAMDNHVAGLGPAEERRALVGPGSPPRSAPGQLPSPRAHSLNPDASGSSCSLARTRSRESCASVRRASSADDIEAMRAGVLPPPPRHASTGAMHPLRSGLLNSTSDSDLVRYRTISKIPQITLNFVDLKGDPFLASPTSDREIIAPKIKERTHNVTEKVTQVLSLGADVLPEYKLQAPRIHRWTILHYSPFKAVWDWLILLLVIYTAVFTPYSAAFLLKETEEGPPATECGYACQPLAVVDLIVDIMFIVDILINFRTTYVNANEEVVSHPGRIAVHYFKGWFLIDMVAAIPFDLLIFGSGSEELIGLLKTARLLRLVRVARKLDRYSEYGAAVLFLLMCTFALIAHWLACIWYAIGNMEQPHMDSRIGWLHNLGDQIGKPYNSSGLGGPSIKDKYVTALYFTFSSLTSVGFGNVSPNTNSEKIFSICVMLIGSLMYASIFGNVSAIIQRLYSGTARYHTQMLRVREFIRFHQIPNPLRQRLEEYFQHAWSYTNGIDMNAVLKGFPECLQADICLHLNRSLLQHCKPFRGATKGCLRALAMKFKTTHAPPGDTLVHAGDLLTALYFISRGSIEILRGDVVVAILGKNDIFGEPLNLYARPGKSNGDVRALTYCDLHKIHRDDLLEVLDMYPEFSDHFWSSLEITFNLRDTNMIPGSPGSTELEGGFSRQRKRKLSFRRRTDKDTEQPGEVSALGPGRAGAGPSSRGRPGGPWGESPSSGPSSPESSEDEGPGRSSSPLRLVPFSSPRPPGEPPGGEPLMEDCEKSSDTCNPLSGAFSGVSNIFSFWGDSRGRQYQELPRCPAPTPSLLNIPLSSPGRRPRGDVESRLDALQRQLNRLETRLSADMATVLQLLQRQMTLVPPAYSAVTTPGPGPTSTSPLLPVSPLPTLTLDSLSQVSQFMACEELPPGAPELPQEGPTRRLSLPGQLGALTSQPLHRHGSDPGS
Cytochrome P450 2C9 (Homo sapiens), sequence (P11712 whole entry, looked up): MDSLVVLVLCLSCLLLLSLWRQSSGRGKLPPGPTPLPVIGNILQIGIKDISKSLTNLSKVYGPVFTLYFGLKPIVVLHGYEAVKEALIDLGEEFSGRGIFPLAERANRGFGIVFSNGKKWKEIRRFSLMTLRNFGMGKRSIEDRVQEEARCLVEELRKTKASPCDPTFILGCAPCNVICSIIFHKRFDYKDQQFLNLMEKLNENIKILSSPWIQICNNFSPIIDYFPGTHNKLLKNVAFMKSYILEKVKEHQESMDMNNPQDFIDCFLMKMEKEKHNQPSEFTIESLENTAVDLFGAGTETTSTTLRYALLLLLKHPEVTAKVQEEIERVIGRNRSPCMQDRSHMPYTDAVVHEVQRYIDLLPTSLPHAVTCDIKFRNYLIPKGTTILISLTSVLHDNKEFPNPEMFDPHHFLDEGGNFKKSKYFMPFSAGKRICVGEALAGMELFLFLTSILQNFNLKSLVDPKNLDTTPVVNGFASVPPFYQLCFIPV

Row | SMILES | Potency [1] | Potency [2] | Potency [3] | Potency [4] | Potency [5] | Potency [6] | Potency [7] | Potency [8] | Potency [9]
1 | O=[N+]([O-])c1ccc2c3c(cccc13)CC2 | inactive | inactive | inactive | inactive | inactive | 2.24 µM (active) | inactive |  | 
2 | ClCCCN1CCN(c2cccc(Cl)c2)CC1 | inactive | inactive | inactive | 0.977 µM (active) |  | 15.5 µM (active) |  | 8.71 µM (active) | 
3 | CC(Oc1ccc(Oc2ncc(C(F)(F)F)cc2Cl)cc1)C(=O)O (stereo not drawn) | inactive | inactive | inactive | 71 µM (active) | 35.6 µM (active) | 39.9 µM (active) |  |  | 
4 | COC(=O)COc1ccc(Cl)cc1Cl | inactive | inactive | inactive | inactive | inactive | 12.6 µM (active) | inactive |  | 
5 | N#CC(Cl)(Cl)Cl | inactive | inactive | inactive | 69.2 µM (active) | inactive | inactive | inactive |  | inactive
6 | CC(=O)C(Cl)Cl | inactive | inactive | inactive | inactive | inactive | inactive | inactive |  | inactive
7 | COCC(=O)N(c1c(C)cccc1C)N1CCOC1=O | inactive | inactive | inactive | inactive | inactive | inactive | inactive |  | inactive
8 | N#CCCC#N | inactive | inactive | inactive | inactive | inactive | inactive | inactive |  | inactive
9 | N#CCBr | inactive | inactive | inactive | inactive |  | inactive | inactive | inactive | 
10 | ClC(Br)Br | inactive | inactive | inactive | inactive | inactive | inactive | inactive |  | inactive
11 | CCC(=O)C(CCN(C)C)(c1ccccc1)c1ccccc1 | inactive | inactive | inactive | 5.49 µM (active) |  | inactive |  | 11 µM (active) | 
12 | CSc1ccc(C(=O)C(C)(C)N2CCOCC2)cc1 | inactive | inactive | inactive | 2.52 µM (active) | 20 µM (active) |  |  | 1.12 µM (active) | 2 µM (active)
13 | Cc1nnc2n1-c1sc(CCC(=O)N3CCOCC3)cc1C(c1ccccc1Cl)=NC2 | inactive | inactive | inactive | inactive | inactive | inactive | inactive |  | 
14 | CCC1(c2ccccc2)C(=O)N=C(O)NC1=O (stereo not drawn) | inactive | inactive | inactive | inactive | 61.6 µM (active) | inactive |  |  | inactive
15 | C=CCC1=C(C)[C@@H](OC(=O)[C@@H]2[C@@H](C=C(C)C)C2(C)C)CC1=O | inactive | inactive | inactive | 35.6 µM (active) | 12.6 µM (active) | 28.3 µM (active) | 21.9 µM (active) |  | 
16 | COC(=O)c1ccccc1S(=O)(=O)NC(=O)N(C)c1nc(C)nc(OC)n1 | inactive | inactive | inactive | inactive | inactive | inactive | inactive |  | 
17 | O=CNC(N1CCN(C(NC=O)C(Cl)(Cl)Cl)CC1)C(Cl)(Cl)Cl (stereo not drawn) | inactive | inactive | inactive | 31.7 µM (active) | 35.6 µM (active) | inactive | inactive |  | 7.96 µM (active)
18 | CCN(CC)C(=O)[C@@H]1C=C2c3cccc4[nH]cc(c34)C[C@H]2N(C)C1 | 104 µM (active) | 58.7 µM (active) | inactive | 0.466 µM (active) |  |  | inactive | 165 µM (active) | 82.8 µM (active)
19 | CCCCP(CCCC)CCCC | inactive | inactive | inactive | 35.6 µM (active) |  |  | inactive | 31.7 µM (active) | inactive
20 | CCCCN(CCCCO)N=O | inactive | inactive | inactive | inactive |  | inactive |  | inactive | 
21 | CN(N=O)C(N)=O | inactive | inactive | inactive | inactive | inactive | inactive | inactive |  | inactive
22 | CCC(C)n1c(=O)[nH]c(C)c(Br)c1=O (stereo not drawn) | inactive | inactive | inactive | inactive |  |  | inactive | 39.9 µM (active) | inactive
23 | CCC(C)(C)c1cc(-n2nc3ccccc3n2)c(O)c(C(C)(C)CC)c1 | inactive | inactive | inactive | 25.6 µM (active) |  | 36.1 µM (active) | inactive | 20.3 µM (active) | 
24 | Nc1cnn(-c2ccccc2)c(=O)c1Cl | inactive | inactive | inactive | inactive |  | inactive |  | inactive | inactive
25 | O=C(O)c1cccc(Cl)c1 | inactive | inactive | inactive | inactive |  | 40 µM (active) | inactive | inactive | inactive
26 | COC(=O)c1ccccc1S(=O)(=O)NC(=O)Nc1nc(C)cc(C)n1 | inactive | inactive | inactive | inactive | inactive | inactive | inactive |  | inactive
27 | Nc1cc2c3c(c1)C(c1ccccc1)=N[C@@H](NC(=O)c1cccnc1)C(=O)N3CC2 | inactive | inactive | inactive | inactive | 7.1 µM (active) | inactive | inactive |  | 11.2 µM (active)
28 | O=[N+]([O-])c1cccc2cccnc12 | inactive | inactive | inactive | inactive | inactive | 36.5 µM (active) | inactive |  | inactive
